Reference: the supplement of paper PMC10849652
About 7,900 targets were measured; listed, in parts, are those with a hit and a random draw of the rest. About 0.6% of all pairs of compound and target were hits.

Key:
Test in all cases: log2 fold change, soluble protein after heating vs DMSO (PISA); higher = thermal stabilisation; K562 cells, 10 uM, 30 min; active = over 0.2 and 3.5 SD of the protein, either way, in both replicates (recomputed)
[1] = compound: COC1=CC=C(C=C1)CN2C=CC3=C2C=C(C=C3)C(=O)NO
How it was run: (§1)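 K562 cells at 2×10^6 cells/mL were given 10 μM compound for 30 min. Aliquots then went through 3 min of heating across 48°C-58°C, were pooled, and were extracted in PBS with 0.5% NP-40 at 4°C, and the supernatant after 21,000xg for 90 min was quantified by TMTpro 16plex LC-MS/MS with channel sums equalised. Thermal stability relative to control samples, from duplicates, is given as log2 fold change.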

filanesib = compound: CON(C)C(=O)N1N=C(c2cc(F)ccc2F)S[C@@]1(CCCN)c1ccccc1 [filanesib]
How it was run: as §1

zotarolimus = compound: CO[C@H]1C[C@@H]2CC[C@@H](C)[C@@](O)(O2)C(=O)C(=O)N2CCCC[C@H]2C(=O)O[C@H]([C@H](C)C[C@@H]2CC[C@H](n3cnnn3)[C@H](OC)C2)CC(=O)[C@H](C)/C=C(\C)[C@@H](O)[C@@H](OC)C(=O)[C@H](C)C[C@H](C)/C=C/C=C/C=C/1C [zotarolimus]
How it was run: as §1

idasanutlin = compound: COc1cc(C(=O)O)ccc1NC(=O)[C@@H]1N[C@@H](CC(C)(C)C)[C@](C#N)(c2ccc(Cl)cc2F)[C@H]1c1cccc(Cl)c1F [idasanutlin]
How it was run: as §1

[2] = compound: COc1cc2nc(-c3cc(F)ccc3O)nc(N[C@@H]3CNC[C@H]3C(C)(C)O)c2cc1OC
How it was run: as §1

gefitinib = compound: COc1cc2ncnc(Nc3ccc(F)c(Cl)c3)c2cc1OCCCN1CCOCC1 [gefitinib]
How it was run: as §1

[3] = compound: COc1cccc2cc(-c3nc([C@H]4CC[C@H](C(=O)O)CC4)n4ncnc(N)c34)[nH]c12
How it was run: as §1

lapatinib = compound: CS(=O)(=O)CCNCc1ccc(-c2ccc3ncnc(Nc4ccc(OCc5cccc(F)c5)c(Cl)c4)c3c2)o1 [lapatinib]
How it was run: as §1

pictilisib = compound: CS(=O)(=O)N1CCN(Cc2cc3nc(-c4cccc5[nH]ncc45)nc(N4CCOCC4)c3s2)CC1 [pictilisib]
How it was run: as §1

alisertib = compound: COc1cc(Nc2ncc3c(n2)-c2ccc(Cl)cc2C(c2c(F)cccc2OC)=NC3)ccc1C(=O)O [alisertib]
How it was run: as §1

Measured: log2 fold change

GSK3B isoform 2 (UniProt P49841)
UniProt P49841, sequence (P49841 whole entry, looked up): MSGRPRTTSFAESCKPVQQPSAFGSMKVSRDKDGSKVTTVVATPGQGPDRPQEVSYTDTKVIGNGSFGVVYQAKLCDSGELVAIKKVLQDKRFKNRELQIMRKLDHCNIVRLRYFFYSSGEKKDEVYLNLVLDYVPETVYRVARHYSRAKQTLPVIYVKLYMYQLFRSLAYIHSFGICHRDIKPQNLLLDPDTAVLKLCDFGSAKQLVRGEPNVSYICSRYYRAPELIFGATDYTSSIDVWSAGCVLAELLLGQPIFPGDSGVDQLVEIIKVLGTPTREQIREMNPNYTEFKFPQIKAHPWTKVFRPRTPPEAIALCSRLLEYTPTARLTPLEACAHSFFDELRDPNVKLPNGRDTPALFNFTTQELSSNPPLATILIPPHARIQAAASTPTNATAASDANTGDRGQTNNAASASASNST
inactive: [1] 0.133 | filanesib -0.034 | zotarolimus 0.013 | idasanutlin -0.121 | [2] 0.056 | gefitinib -0.041 | [3] 0.022 | lapatinib -0.013 | pictilisib 0.014

HS1BP3 (UniProt Q53T59)
inactive: [1] 0.032 | filanesib -0.085 | zotarolimus 0.02 | idasanutlin 0.039 | [2] 0.087 | gefitinib -0.196 | lapatinib 0.118

HDAC7 isoform 5 (UniProt Q8WUI4)
inactive: filanesib 0.121 | zotarolimus 0.054 | idasanutlin 0.024 | alisertib -0.075 | [2] 0.075 | gefitinib -0.015 | [3] 0.046 | lapatinib 0.071 | pictilisib -0.004

HSPA2 (UniProt P54652)
UniProt P54652, sequence (P54652 whole entry, looked up): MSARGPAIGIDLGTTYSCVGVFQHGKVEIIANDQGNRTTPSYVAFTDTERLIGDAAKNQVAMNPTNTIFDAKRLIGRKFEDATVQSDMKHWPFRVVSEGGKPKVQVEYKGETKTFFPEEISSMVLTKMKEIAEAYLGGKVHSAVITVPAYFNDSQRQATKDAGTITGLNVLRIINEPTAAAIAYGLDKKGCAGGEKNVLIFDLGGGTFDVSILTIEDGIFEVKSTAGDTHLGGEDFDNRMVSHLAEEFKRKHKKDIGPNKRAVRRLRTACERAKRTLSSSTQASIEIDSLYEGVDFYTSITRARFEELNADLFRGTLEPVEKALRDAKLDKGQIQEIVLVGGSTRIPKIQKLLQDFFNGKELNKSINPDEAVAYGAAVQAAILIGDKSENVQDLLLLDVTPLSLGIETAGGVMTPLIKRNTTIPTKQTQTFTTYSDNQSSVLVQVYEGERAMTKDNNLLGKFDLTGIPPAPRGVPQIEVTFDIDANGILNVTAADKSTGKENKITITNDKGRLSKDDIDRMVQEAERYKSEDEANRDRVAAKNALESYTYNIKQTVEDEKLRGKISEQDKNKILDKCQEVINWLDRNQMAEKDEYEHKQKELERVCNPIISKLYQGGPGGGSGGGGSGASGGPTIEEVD
inactive: [1] -0.103 | filanesib 0.026 | idasanutlin 0.032 | alisertib -0.077 | gefitinib 0.005 | [3] 0.076

GINS2 (UniProt Q9Y248)
UniProt Q9Y248, sequence (Q9Y248 whole entry, looked up): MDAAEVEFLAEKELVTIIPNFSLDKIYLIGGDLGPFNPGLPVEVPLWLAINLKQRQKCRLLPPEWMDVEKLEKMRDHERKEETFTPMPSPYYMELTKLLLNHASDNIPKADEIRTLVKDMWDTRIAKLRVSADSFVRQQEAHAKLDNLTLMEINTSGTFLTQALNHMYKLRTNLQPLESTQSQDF
inactive: [1] 0.057 | filanesib -0.021 | zotarolimus 0.29 | alisertib -0.069 | [2] 0.025 | gefitinib 0.035 | [3] -0.089 | lapatinib -0.026 | pictilisib -0.119

HDAC1 (UniProt Q13547)
UniProt Q13547, sequence (Q13547 whole entry, looked up): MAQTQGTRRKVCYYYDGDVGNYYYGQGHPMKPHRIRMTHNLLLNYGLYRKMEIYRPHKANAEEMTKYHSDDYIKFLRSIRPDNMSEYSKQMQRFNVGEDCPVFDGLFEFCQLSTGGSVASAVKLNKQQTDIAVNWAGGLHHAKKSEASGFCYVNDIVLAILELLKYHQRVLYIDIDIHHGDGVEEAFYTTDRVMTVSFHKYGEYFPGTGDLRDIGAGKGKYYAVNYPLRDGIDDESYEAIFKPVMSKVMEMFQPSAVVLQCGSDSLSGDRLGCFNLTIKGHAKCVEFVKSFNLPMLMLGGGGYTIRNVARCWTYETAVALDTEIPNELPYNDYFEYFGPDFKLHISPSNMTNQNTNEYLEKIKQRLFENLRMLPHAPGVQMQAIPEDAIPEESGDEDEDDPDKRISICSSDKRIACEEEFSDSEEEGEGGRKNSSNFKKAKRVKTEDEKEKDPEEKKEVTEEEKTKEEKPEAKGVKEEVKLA
inactive: filanesib 0.059 | zotarolimus -0.019 | idasanutlin -0.023 | alisertib 0.031 | [2] 0 | gefitinib 0.025 | [3] 0.024 | lapatinib 0.141 | pictilisib 0.06

GOLGA6B (UniProt A6NDN3)
UniProt A6NDN3, sequence (A6NDN3 whole entry, looked up): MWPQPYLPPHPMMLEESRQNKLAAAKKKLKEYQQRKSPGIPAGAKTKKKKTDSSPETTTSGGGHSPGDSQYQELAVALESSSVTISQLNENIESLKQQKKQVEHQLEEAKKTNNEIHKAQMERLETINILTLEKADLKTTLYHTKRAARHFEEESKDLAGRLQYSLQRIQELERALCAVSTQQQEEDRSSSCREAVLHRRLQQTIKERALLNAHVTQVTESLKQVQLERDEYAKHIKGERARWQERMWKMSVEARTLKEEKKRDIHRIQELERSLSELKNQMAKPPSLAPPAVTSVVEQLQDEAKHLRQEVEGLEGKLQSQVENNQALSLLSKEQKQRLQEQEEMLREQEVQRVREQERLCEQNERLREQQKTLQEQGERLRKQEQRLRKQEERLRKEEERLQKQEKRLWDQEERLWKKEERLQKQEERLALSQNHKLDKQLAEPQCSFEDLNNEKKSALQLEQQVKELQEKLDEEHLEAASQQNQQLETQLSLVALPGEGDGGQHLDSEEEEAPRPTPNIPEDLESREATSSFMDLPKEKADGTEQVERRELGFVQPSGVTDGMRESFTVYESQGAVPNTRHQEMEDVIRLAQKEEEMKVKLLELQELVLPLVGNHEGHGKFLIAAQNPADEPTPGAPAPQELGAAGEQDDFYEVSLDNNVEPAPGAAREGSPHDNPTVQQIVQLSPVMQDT
inactive: [1] 0.088 | filanesib -0.115 | alisertib -0.092 | gefitinib 0.012 | [3] 0.102 | pictilisib 0.144

FGG (UniProt P02679)
UniProt P02679, sequence (P02679 whole entry, looked up): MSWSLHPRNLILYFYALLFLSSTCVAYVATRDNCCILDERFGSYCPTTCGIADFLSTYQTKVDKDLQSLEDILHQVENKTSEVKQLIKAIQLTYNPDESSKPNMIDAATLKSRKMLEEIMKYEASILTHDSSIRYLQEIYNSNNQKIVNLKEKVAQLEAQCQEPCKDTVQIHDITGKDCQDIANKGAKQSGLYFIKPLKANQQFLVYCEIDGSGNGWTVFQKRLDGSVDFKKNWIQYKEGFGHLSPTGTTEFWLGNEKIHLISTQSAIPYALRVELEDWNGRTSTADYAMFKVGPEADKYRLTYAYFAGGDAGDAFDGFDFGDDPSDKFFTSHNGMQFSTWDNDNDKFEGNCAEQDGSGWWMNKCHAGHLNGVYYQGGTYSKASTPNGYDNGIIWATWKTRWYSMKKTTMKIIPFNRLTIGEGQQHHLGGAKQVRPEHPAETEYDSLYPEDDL
inactive: [2] -0.068 | lapatinib -0.001 | pictilisib -0.367

FYB1 isoform 3 (UniProt O15117)
inactive: [1] 0.001 | filanesib 0.06 | idasanutlin -0.106 | alisertib -0.035 | [2] 0.026 | gefitinib 0.103 | [3] 0.134 | lapatinib 0.068 | pictilisib 0.108

FASTKD1 (UniProt Q53R41)
inactive: [1] -0.037 | filanesib -0.011 | zotarolimus -0.192 | idasanutlin -0.028 | gefitinib 0.473 | pictilisib 0.127

IFNGR1 (UniProt P15260)
UniProt P15260, sequence (P15260 whole entry, looked up): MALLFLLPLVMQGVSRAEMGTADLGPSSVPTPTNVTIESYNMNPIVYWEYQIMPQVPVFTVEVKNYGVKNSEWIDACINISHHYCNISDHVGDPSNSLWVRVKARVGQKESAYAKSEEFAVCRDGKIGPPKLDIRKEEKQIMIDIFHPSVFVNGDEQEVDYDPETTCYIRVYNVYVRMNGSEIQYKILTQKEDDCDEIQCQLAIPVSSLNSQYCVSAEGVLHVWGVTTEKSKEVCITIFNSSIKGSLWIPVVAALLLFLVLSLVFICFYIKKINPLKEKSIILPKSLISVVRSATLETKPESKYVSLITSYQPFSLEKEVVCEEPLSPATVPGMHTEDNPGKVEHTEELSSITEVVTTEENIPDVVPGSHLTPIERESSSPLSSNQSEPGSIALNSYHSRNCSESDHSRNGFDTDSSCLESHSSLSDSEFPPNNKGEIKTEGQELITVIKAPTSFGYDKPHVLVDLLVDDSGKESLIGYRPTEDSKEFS
inactive: filanesib 0.091 | zotarolimus -0.067 | idasanutlin 0.105 | alisertib -0.09 | [2] 0.207 | gefitinib 0.097 | [3] 0.143 | lapatinib -0.058 | pictilisib -0.085

HDAC10 (UniProt Q969S8)
UniProt Q969S8, sequence (Q969S8 whole entry, looked up): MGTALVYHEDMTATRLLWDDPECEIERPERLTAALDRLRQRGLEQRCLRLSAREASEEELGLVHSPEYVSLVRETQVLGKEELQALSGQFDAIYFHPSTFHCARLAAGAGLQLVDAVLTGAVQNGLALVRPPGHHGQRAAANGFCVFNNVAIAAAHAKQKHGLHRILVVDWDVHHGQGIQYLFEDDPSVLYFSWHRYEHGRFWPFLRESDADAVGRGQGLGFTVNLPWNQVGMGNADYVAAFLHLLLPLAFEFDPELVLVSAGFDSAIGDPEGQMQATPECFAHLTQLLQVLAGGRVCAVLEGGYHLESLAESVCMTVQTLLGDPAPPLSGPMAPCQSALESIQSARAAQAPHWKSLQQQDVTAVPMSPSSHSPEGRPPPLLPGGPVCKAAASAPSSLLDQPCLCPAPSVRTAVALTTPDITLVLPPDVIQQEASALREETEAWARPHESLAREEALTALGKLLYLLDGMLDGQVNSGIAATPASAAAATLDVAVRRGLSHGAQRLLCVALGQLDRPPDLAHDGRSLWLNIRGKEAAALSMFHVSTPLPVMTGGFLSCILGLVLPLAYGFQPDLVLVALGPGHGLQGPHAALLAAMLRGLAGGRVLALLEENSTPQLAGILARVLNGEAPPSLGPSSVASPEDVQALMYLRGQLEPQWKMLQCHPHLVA
inactive: zotarolimus -0.022 | idasanutlin -0.157 | alisertib -0.264 | [2] 0.049 | gefitinib 0.168 | [3] 0.065 | lapatinib 0.044 | pictilisib 0.084

GID4 (UniProt Q8IVV7)
inactive: filanesib -0.089 | zotarolimus 0.013 | idasanutlin -0.023 | alisertib -0.074 | [2] 0.097 | gefitinib -0.067 | [3] 0.01 | lapatinib -0.14 | pictilisib 0.024

FIZ1 (UniProt Q96SL8)
inactive: [1] -0.081 | filanesib 0.078 | zotarolimus 0.048 | alisertib 0.117 | gefitinib 0.001 | [3] -0.108 | pictilisib 0.016

HNRNPUL1 (UniProt M0R247)
inactive: [1] -0.028 | filanesib 0.029 | zotarolimus -0.468 | idasanutlin 0.277 | [2] 0.117 | gefitinib 0.1 | lapatinib -0.15

HBZ, A0A494C057
inactive: alisertib 1.67 | gefitinib 0.151 | [3] 0.009

IDH3A isoform 2 (UniProt P50213)
inactive: [1] 0.32 | zotarolimus -0.056 | idasanutlin -0.246 | gefitinib 0.029

HEATR3 (UniProt Q7Z4Q2)
UniProt Q7Z4Q2, sequence (Q7Z4Q2 whole entry, looked up): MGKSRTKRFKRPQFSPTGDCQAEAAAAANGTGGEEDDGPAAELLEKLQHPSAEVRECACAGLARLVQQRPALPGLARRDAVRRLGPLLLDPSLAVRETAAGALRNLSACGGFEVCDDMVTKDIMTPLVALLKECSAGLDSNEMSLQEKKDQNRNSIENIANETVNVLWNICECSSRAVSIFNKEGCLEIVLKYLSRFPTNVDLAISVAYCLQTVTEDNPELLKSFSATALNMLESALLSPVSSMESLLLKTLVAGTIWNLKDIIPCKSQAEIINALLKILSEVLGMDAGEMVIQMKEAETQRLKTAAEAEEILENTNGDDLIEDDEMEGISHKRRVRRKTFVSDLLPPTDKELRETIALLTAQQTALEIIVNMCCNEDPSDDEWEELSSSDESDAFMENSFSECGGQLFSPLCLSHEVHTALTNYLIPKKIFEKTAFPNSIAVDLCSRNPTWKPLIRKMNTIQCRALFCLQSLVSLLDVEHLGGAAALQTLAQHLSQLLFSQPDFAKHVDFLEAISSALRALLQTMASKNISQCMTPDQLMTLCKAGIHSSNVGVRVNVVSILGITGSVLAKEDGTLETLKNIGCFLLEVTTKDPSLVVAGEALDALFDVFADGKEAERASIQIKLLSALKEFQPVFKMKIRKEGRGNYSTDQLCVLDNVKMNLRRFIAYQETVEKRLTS
inactive: [1] 0.027 | filanesib 0.007 | zotarolimus -0.004 | alisertib 0.099 | [2] -0.083 | gefitinib 0.072 | [3] 0.046 | lapatinib 0.004 | pictilisib -0.134

FAT1 (UniProt Q14517)
inactive: [1] 0.098 | filanesib 0.097 | zotarolimus -0.08 | alisertib -0.267 | [2] 0.027 | gefitinib 0.023 | [3] -0.098 | lapatinib 0.029 | pictilisib 0.041

FCF1 (UniProt Q9Y324)
UniProt Q9Y324, sequence (Q9Y324 whole entry, looked up): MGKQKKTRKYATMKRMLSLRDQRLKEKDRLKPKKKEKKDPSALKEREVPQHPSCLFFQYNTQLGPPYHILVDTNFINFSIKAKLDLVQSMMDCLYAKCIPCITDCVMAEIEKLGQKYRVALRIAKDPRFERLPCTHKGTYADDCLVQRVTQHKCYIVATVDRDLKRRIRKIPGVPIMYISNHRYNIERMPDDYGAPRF
inactive: [1] -0.026 | filanesib 0.405 | alisertib -0.272 | [2] 0.1 | [3] -0.299 | lapatinib 0.157 | pictilisib -0.262
